Screening data from PubChem BioAssay.
Hits are enriched below; roughly 3.3% of the tested compounds scored in any of these assays.
PI5P4K alpha inh: blocks human PI5P4K alpha kinase activity | P48426 | PI5P4Kalpha enzyme, ADP-Glo luminescence, 60 min; stronger effect = lower value | max response, % | hit rate 1.2% among 330,000 | AID 652105; active = max response of -50% or lower; inconclusive = between -30% and -50%; inactive = -30% or higher; note: value at the top dose of about 77 µM
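Quantitative HTS of the MLSMR library against PI5P4Kalpha with substrate. ATP added last at 5 microM final; room temperature, 60 minutes. Remaining ATP depleted, ADP converted and read as luminescence.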
USP1-UAF1 inh: inhibitors of human USP1/UAF1 deubiquitinase; O94782; hit rate 0.23% among 390,000; recombinant USP1/UAF1, Ub-Rhodamine cleavage fluorescence; Potency, µM (top dose mostly 57.1 µM), for the others: top-dose activity change, negative = inhibition, hits mostly inhibitors; note: potency is the fitted concentration of half-maximal effect; nearly all actives have a fitted effect of over 60% in size
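In this screen, compounds sit with the deubiquitinase complex (1nM) for 15 min at room temperature before Ub-Rho is added at 150nM final. Fluorescence rise is then followed for 6 reads every 60 seconds.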
PLK1 PBD inh: inhibitors of human PLK1 polo-box domain binding; hit rate 2.8% among 360,000; Plk1 PBD binding of FITC phosphopeptide, fluorescence polarization; Potency, µM, inactives show max response, negative = inhibition, most hits filed as inhibitors; note: potency is the fitted concentration of half-maximal effect; series mostly up to about 57 µM; nearly all actives have a fitted effect of over 65% in size
Target sequence (P53350 whole entry, looked up, the tested form may be a part): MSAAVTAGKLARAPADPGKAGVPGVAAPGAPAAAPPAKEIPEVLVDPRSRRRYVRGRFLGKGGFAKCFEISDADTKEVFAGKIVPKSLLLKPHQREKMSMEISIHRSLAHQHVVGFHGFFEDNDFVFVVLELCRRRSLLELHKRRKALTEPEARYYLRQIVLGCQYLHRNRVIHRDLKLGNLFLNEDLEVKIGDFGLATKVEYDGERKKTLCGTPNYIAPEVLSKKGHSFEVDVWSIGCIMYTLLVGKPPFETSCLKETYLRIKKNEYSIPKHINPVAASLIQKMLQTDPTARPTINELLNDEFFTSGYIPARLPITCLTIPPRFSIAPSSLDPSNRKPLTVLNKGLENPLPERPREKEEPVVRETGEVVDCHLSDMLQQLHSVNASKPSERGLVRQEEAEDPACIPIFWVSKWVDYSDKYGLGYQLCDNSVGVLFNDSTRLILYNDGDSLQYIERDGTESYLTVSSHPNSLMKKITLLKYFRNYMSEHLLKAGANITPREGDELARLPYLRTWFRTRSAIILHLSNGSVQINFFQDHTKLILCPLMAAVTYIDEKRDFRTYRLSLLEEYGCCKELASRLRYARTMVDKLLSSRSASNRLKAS
USP2a inh: blocks human ubiquitin-specific protease USP2a. USP2 core, Ub-CHOP2 coupled fluorogenic reporter, 485/531. Potency, µM (series often up to 38.3 µM), for inactives: at the top dose activity change, negative = inhibition, actives largely listed as inhibitors. hit rate 0.01% among 330,000. O75604;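 note: potency is the fitted concentration of half-maximal effect; plate controls were DMSO wells for no effect and full inhibition by NEM control for full effect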
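Deubiquitinase activity read as fluorescence (485/531 nm) after Ub-CHOP2 cleavage activates the enterokinase reporter on its substrate; USP2 core 10nM, Ub-CHOP2 and substrate 25nM each, 30min compound preincubation then 60min RT; data normalized to NEM, curves fitted.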
WRN inhibitor: blocks human WRN helicase | Q14191 | WRN helicase unwinding, fluorescent forked duplex, kinetic | Potency, µM (highest dose often 114 µM), for inactives: top-dose activity change, negative = inhibition, actives largely listed as inhibitors | hit rate 0.46% among 360,000 | AID 651768; note: potency is the fitted concentration of half-maximal effect; nearly all actives have a fitted effect of over 55% in size
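Screening of the MLSMR collection measured strand separation of a quenched forked DNA duplex (100 nM) by 20 nM WRN with 2 mM ATP, all final. Compounds were preincubated with enzyme 15 min at room temperature.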
Active calls of the source: *. Unless noted, calls come from the whole dose curve; as a rule, active = well fitted curve in the direction sought with a large enough effect; inconclusive = small, poorly fitted or top-dose-only effect, or another doubt; inactive = no such curve, though single readings can be large; an effect the other way counts as inactive or inconclusive. Unless noted, % is set by controls: 0 for no effect and ±100 for the full control effect.

How did CCOC(=O)c1ccc(OCC2c3cc(OC)c(OC)cc3CCN2C(=O)c2ccc(S(=O)(=O)N3CCCC3)cc2)cc1 (stereo not given) do in these assays?
USP1-UAF1 inh: -13.1%

How did CCC(C)NC(=O)CSc1nc2cc3c(cc2c(=O)n1CCCCCC(=O)NCc1ccc(OC)cc1)OCO3 (stereo not given) do in these assays?
USP1-UAF1 inh: -17.6%

What do the screens show for `CCc1cccc(NC(=O)CC2Oc3ccc(C)cc3NC2=O)c1` (stereo not given)?
USP1-UAF1 inh: -22.6%

How did COc1cccc(NC(=S)NCCN2CCOCC2)c1 do in these assays?
PI5P4K alpha inh: -4.5; USP1-UAF1 inh: 3.0%; PLK1 PBD inh: -18.9%; USP2a inh: -0.4%; WRN inhibitor: 8.8%

What do the screens show for `O=C1Nc2ccccc2C12OCC(COc1ccc(Cl)cc1)O2` (stereo not given)?
PI5P4K alpha inh: -3.3; USP1-UAF1 inh: -10.4%; PLK1 PBD inh: 26.7µM*; USP2a inh: -0.3%; WRN inhibitor: -0.1%

Results for COc1ccc(CCNC(=O)CSC(=O)c2ccccc2)cc1OC ?
PI5P4K alpha inh: -6.8; USP1-UAF1 inh: -18.3%; PLK1 PBD inh: 21.2µM*; USP2a inh: 1.8%; WRN inhibitor: -2.1%

How did CC(C)(C)c1ccc(C2Sc3ccccc3NC3=C2C(=O)c2ccccc23)cc1 (stereo not given) do in these assays?
USP1-UAF1 inh: -16.9%

Results for O=C(CN1C(=O)CCSc2ccccc21)Nc1ccc2c(c1)OCO2 ?
USP1-UAF1 inh: 4.9%; PLK1 PBD inh: -5.3%; USP2a inh: -1.6%; WRN inhibitor: -3.3%

Results for O=C(Nc1nnc(SCc2ccc(F)cc2)s1)C1Cc2ccccc2CN1C(=O)c1ccco1 (stereo not given) ?
PI5P4K alpha inh: inconclusive; USP1-UAF1 inh: -14.7%; PLK1 PBD inh: 26.7µM*; USP2a inh: -1.6%; WRN inhibitor: inconclusive

What do the screens show for `CCOC(=O)c1ccc(-n2c(CCC(=O)O)ccc2-c2ccc(Br)cc2)cc1`?
USP1-UAF1 inh: 1.1%

What do the screens show for `CCOC(=O)c1c(C)[nH]c(C2=NNC(=NC3CC3)SC2)c1C`?
PI5P4K alpha inh: -5.1; USP1-UAF1 inh: -21.2%; PLK1 PBD inh: 29.9µM*; USP2a inh: -1.4%; WRN inhibitor: 5.2%

How did Nc1cc(S(=O)(=O)N2CCOCC2)ccc1N1CCCCC1 do in these assays?
PI5P4K alpha inh: -22.0; USP1-UAF1 inh: -24.7%; PLK1 PBD inh: 2.99µM*; USP2a inh: 0.7%; WRN inhibitor: -12.8%

How did CCOC(=O)c1c(NC(=O)C2CCCCC2C(=O)O)sc2c1CCCCC2 (stereo not given) do in these assays?
PI5P4K alpha inh: -6.6; USP1-UAF1 inh: -20.3%; PLK1 PBD inh: inconclusive; USP2a inh: 0.0%; WRN inhibitor: -10.3%

Results for CCOC(=O)c1c(Nc2ccc(C)c(C)c2)nnc(-c2ccccc2)c1-c1ccccc1 ?
USP1-UAF1 inh: -23.6%

How did CC(=O)c1ccc(NC(=S)Nc2cccc3cnccc23)cc1 do in these assays?
PI5P4K alpha inh: -19.1; USP1-UAF1 inh: -3.3%; PLK1 PBD inh: 29.9µM*; USP2a inh: -0.2%; WRN inhibitor: -2.5%

Results for Cn1c(=O)c2c(nc(NCc3ccccc3)n2Cc2ccc(Cl)c(Cl)c2)n(C)c1=O ?
USP1-UAF1 inh: -33.7%
